Source: PubChem BioAssay AID2205 (University of Pittsburgh Molecular Library Screening Center, 2009)
Screen size: about 200,000 compounds; about 1,600 (0.8%) were called active.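 The calls were made as follows: active = plate Z-score above 3 for both tubulin-high and condensed-nucleus cell shares, with cell loss under 80%, at 10 µM; inactive = the rest, inconclusive results apart.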 Shown is part of a subset that was picked to be rich in actives.

Test: tubulin staining increase by stabilizing compounds – imaging, high-content imaging, primary screen (AID 2205);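 as to % tubulin-high responders: anti alpha tubulin signal scored within the nucleus-defined area of each cell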;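 as to toxicity: 0% = mean cell density of plate MIN control wells and 100% = no cells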
Details: HeLa tubulin immunostaining HCS, 24 h, at 10 µM; % Hoechst-high responders: measured here: nuclear condensation Hoechst responders, stronger effect = higher value, share of cells brighter than vehicle mean+2SD; % tubulin-high responders: stronger effect = higher value, share of cells brighter than vehicle mean+2SD; toxicity: measured here: cytotoxicity by cell density

SMILES	% Hoechst-high responders [%]	% tubulin-high responders	toxicity [%]
CN(NC(=O)c1ccccc1)c1nc2ccccc2nc1C(F)(F)F	38	48.6% (active)	33.5
COc1ccc(Nc2cc(C)nc(-n3nc(C)cc3C)n2)cc1	25.7	11.5% (inactive)	60.4
CNC(=S)N/N=C/c1cn(Cc2ccc(C)cc2)c2ccccc12	11.2	25.5% (active)	51.6
NC1=NC(=O)S/C1=C\c1ccc(O)cc1	3.29	1.93% (inactive)	4.56
O=C(COC(=O)c1cc(=O)[nH]c2ccccc12)Nc1nc(-c2cccc(Br)c2)cs1	3.67	2.11% (inactive)	8.74
CCCCn1c(N)c(N(CC)C(=O)/C=C/c2ccco2)c(=O)[nH]c1=O	2.6	6.6% (inactive)	4.9
S=C(NCc1ccc2c(c1)OCO2)NCc1ccco1	2	2.06% (inactive)	3.56
Cc1nccn1CCCNC(=O)CC1C(=O)NCCN1Cc1ccc(Cl)c(F)c1 (configuration not stated)	2.31	2.68% (inactive)	1.05
CCOC(=O)c1[nH]c2c(c1C)C(=O)CC(c1ccc(N(C)C)cc1)C2 (configuration not stated)	1.67	6.74% (inactive)	9.96
Cc1cc(-c2csc(N)n2)c(C)n1Cc1ccccc1	3.06	0.459% (inactive)	7.95
Cc1cc2cc3c(cc2nc1SCC(=O)Nc1c(C)cccc1C)CCC3	34.5	47% (active)	36.2
Cc1ccc(/C=N/NC(=O)c2sccc2OCc2ccc(F)cc2)cc1	18.4	39.2% (active)	68.8
Cc1ccc(NC(=O)CC2S/C(=N/N=C3\CCCc4ccccc43)NC2=O)cc1 (configuration not stated)	2.08	1.84% (inactive)	8.37
CC1Cc2ccccc2N1S(=O)(=O)c1c(N)n(C)c(=O)n(C)c1=O (configuration not stated)	3.17	3.06% (inactive)	7.69
CCN(CC)c1ccc(NC(=O)c2ccc(Cl)nc2)cc1	27	43% (active)	38.6
Nc1ccc(Nc2ccccc2)cc1	2.02	3.57% (inactive)	3.51
CC1CCc2c(sc3nc4n(c(=O)c23)CCS4)C1 (configuration not stated)	1.5	1.55% (inactive)	8.83
Cc1ccc(C2CC(=O)NC(SCC(=O)OCc3ccccc3)=C2C#N)o1 (configuration not stated)	13	33.6% (active)	51.7
N=C1C(c2nc3ccccc3s2)=C(O)CN1NC(=O)c1ccc([N+](=O)[O-])cc1	1.37	9.65% (inactive)	4.7
C/C(=N\NC(=O)c1ccccc1C)c1ccc(N2CCOCC2)cc1	0.821	1.28% (inactive)	5.09
Cc1nn(-c2ccccc2)c(-n2cccc2)c1C(=O)O	3.22	2.89% (inactive)	10.5
COC(=O)Cc1ccc(NC(=S)NCc2ccccc2)cc1	2.07	4.23% (inactive)	9.97
C=CCn1c(CC(=O)Nc2cccc(OC)c2)nnc1SCC(=O)NC1CCCCC1	1.48	3.27% (inactive)	1.42
CCOc1cccc(C(=O)Nc2nnc(-c3cccs3)s2)c1	2.31	1.76% (inactive)	5.03
CC1CCN(c2ccc([N+](=O)[O-])cc2C(N)=O)CC1	1.09	5.37% (inactive)	13

SMILES	% Hoechst-high responders [%]	% tubulin-high responders	toxicity [%]
CC(C)n1c(=O)[nH]c2cc(C(=O)Nc3ccccc3)ccc21	0.954	1.61% (inactive)	1.51
COC(=O)CSC1=C(C#N)C(c2ccccc2OC)C(C(=O)OC)C(=O)N1 (configuration not stated)	1.9	3.79% (inactive)	6.69
COc1ccc(C2=NN(C(=O)CCC(=O)O)C(c3cccs3)C2)cc1OC (configuration not stated)	0.575	2.36% (inactive)	4.5
CCc1ccccc1NC(=S)N(CCN1CCCCCC1)Cc1ccco1	2.22	4.39% (inactive)	2.58
CC(=O)N1C(=O)/C(=C2\SC(=S)N(NC(=O)c3ccc(O)cc3)C2=O)c2ccccc21	2.97	2.55% (inactive)	3.4
COc1ccc(C2=NOC(C(=O)NCc3ccco3)C2)cc1OC (configuration not stated)	22.4	39.6% (active)	66.2
CCS(=O)(=O)Nc1ccc(C2=NN(C(C)=O)C(c3cccs3)C2)cc1 (configuration not stated)	60.7	26.1% (active)	26.6
COc1ccc2nc(Nc3nc4ccc(NC(C)=O)cc4s3)sc2c1	3.35	5.83% (inactive)	4.23
COc1ccc(-n2cc(CN(C)Cc3n[nH]c(=O)[nH]3)c(-c3cccc(F)c3)n2)cc1	0.946	1.61% (inactive)	7.39
CN(CC(=O)NC1CCCC1)S(=O)(=O)c1cnc[nH]1	1.61	4.66% (inactive)	8.08
O=C(CSc1ccccn1)Nc1nc2c(ccc3ccccc32)s1	1.64	2.26% (inactive)	7.1
CCN(CC)c1ccc(S(=O)(=O)N2CCOCC2)cc1NC(=O)CSc1cccc[n+]1[O-]	1.88	2.6% (inactive)	2.07
Cc1ccc2nc(-c3ccncc3)cc(C(=O)Nc3ccc(OC(F)F)cc3)c2c1	37	13.9% (active)	27.1
COc1ccc(Nc2nc(-c3ccccc3)cs2)cc1	2.53	3.24% (inactive)	3.05
O=C1CC(N2CCN(c3ccc(F)cc3)CC2)C(=O)N1c1ccccc1 (configuration not stated)	1.93	2.61% (inactive)	4.03
CCCOC(=O)c1[nH]c2c(c1C)C(=O)CC(c1cccs1)C2 (configuration not stated)	49.4	25.2% (active)	48.6
COC(=O)N/N=C/c1cn(CCCOc2ccc(C)cc2)c2ccccc12	1.65	1.39% (inactive)	0.806
Cc1cc(C)n(-c2cc(Oc3ccccc3)ncn2)n1	0.881	1.4% (inactive)	3.38
COc1ccc(NC(C(=O)Nc2cccc(C(C)=O)c2)c2ccccc2)cc1 (configuration not stated)	4.94	2.7% (inactive)	7.43
CSc1ccc(/C=N\NC(=O)CC(=O)NC(C)C)cc1	1.95	3.08% (inactive)	8.56
Cc1ccccc1C(=O)Nc1ccc(N2CCCCCC2)cc1	34.7	13.1% (active)	28.4
CCC(C)(C(=O)Nc1ccccc1C)N(C(=O)CNC(C)=O)c1ccc(C)cc1 (configuration not stated)	3.25	4.21% (inactive)	4.1
Cc1cccc(-c2ncc(CN3CCC(CO)(CCCc4ccccc4)CC3)cn2)c1	2.55	2.1% (inactive)	2.96
CSc1nc2ccc(NC(=O)c3c(F)cccc3F)cc2s1	3.31	2.54% (inactive)	0.69
